Here are results for 13 compounds from PubChem BioAssay AID720494 (Broad Institute, 2013).

What is called AC50 is the midpoint of the concentration-response curve, whichever way the signal moves.

This is one part of the list. Activity calls are given as the source filed them. No cut-off is given here; in the data, nearly all actives have AC50 up to about 14 µM.

The assay in a line: compounds quenching or disrupting AlphaScreen beads readout – biochemical, cherry-picked samples, luminescence, artefact control, dose response (AID 720494). As to conditions: AlphaScreen interference counter-screen, signal luminescence; series mostly up to 12 µM; activity change, negative = inhibition: at the top concentration. Background: Bead proximity is the source of the signal in Alpha formats.
As for `Cc1ccc(NC(=S)N(CCCN2CCCC2)Cc2cccn2Cc2ccc(Cl)cc2)cc1`, the “activity change, negative = inhibition” value is -4.08% (inactive). Still for that read-out and setting: the figure for `COc1ccc(-c2ccc3[nH]c4c(c3c2)CCN2C[C@H]3[C@H](C)ON(C)[C@H]3C[C@@H]42)cc1` is -4.62% (inactive). `COc1ccc2c(c1)c(=Cc1ccc(N(C)C)cc1)c1cc(-c3ccccc3)[n+](C)n12`: the half-maximal activity concentration (AC50) is 3.02 µM (active). In the case of `CN(C)CCNC(=O)c1cccc(-c2cnc3c(NC=O)cc(-c4cccc(C(F)(F)F)c4)cn23)c1`, the “activity change, negative = inhibition” value is -35% (inactive). Still for that read-out and setting: the value for `O=C(NCCc1cccc(F)c1)C1CCCN(c2nc3ccccc3s2)C1` (stereo not drawn) was 4.51% (inactive). As to `COc1ccc2[nH]c3c(C)c4cc[n+](C)cc4c(C)c3c2c1`, the “activity change, negative = inhibition” value was -36.2% (inactive). The same measure, in the same setting: the figure for `CCN(CC)CCOc1ccc2c(c1)C(=NNC(=O)c1ccccn1)c1cc(OCCN(CC)CC)ccc1-2` is -27.8% (inactive); for `COc1ccc(N2CCN(C3CCCCC3NS(=O)(=O)c3ccccc3)CC2)cc1` (stereo not drawn) it is -23.3% (inactive). Same read-out and setting: the figure for `C[C@H]1CN([C@@H](C)CO)C(=O)c2c(c3ccccc3n2C)-c2ccccc2CO[C@@H]1CN(C)Cc1ccc2c(c1)OCCN2C` is -19.3% (inactive); for `Cc1ccc(Nc2cc(C)nc3c(C)ccc([N+](=O)[O-])c23)cc1` it is -19.2% (inactive); for `Cc1c(C)n(Cc2ccc(Cl)cc2)c2ccc(C(=O)NCCCN3CCOCC3)cc12` it is -29.8% (inactive). Consider `Cc1cc(N=Nc2ccc3ccccc3c2)ccc1O`, for which the AC50 is 11.2 µM (active). Consider `COc1ccc2sc(N(CCCN(C)C)C(=O)c3ccc(S(=O)(=O)N(C)C4CCCCC4)cc3)nc2c1`, for which the “activity change, negative = inhibition” value was -35.2% (inactive).
